# In the library only some 21% were active in any assay of this set; here they are far more common.
# Cycloheximide cs = Cycloheximide Counterscreen for Small Molecule Inhibitors of Shiga Toxin | cell reporter, cycloheximide protein synthesis inhibition counterscreen | max response, % | actives 12% (n = 300,000); in the data active = max response mostly above about 13%, no sharp cut-off; inactive = mostly below about 14%; note: read at 38.3 µM for the half of the compounds with a filed dose; 0% is about no effect
# Pf growth 96h = Primary qHTS for delayed death inhibitors of the malarial parasite plastid, 96 hour incubation | P. falciparum luciferase reporter growth, 96 h | actives 6.9% (n = 320,000) | Potency, µM (doses to about 28.7 µM), for inactives: top-dose activity change, negative = inhibition, usual class: inhibitors | AID 504834, 2011; note: potency is the fitted concentration of half-maximal effect; % is set by controls: 0 for no effect and ±100 for the full control effect
#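 Two parasite generations (96 h, 37 C, 5% CO2) of compound exposure in infected erythrocytes (0.05% parasitemia, 2% hematocrit). Luciferase-reporter P. falciparum; decreased luminescence indicates inhibited growth, aimed at apicoplast-acting delayed death.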
# AMA1 RON2 block = qHTS for Inhibitors of AMA1-RON; Towards Development of Antimalarial Drug Lead: Primary Screen | Plasmodium falciparum AMA1 (3D7) - RON2 peptide interaction | AlphaScreen AMA1-biotinylated RON2 peptide binding | Potency, µM (top dose mostly 58.2 µM), for inactives: at the highest dose activity change, negative = inhibition, most hits filed as inhibitors | actives 0.2% (n = 360,000) | AID 720542, 2013;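 note: potency is the fitted concentration of half-maximal effect; 0% = vehicle wells and -100% = peptide control; nearly all actives have a fitted effect of over 45% in size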
#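 AMA1 (3D7) with his tag at 25 nM final met compounds first, then biotinylated RON2 peptide at 25 nM; detection used donor plus acceptor beads, 10 µg/mL apiece, read by AlphaScreen after 30 min at room temperature.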
# Pf growth 48h = Primary qHTS for delayed death inhibitors of the malarial parasite plastid, 48 hour incubation | actives 5.9% (n = 310,000) | Potency, µM (titrated, usually from 28.7 µM), without a hit: at the highest dose activity change, negative = inhibition, most hits filed as inhibitors | AID 504832, 2011 | P. falciparum luciferase growth in erythrocytes, 48 h; note: potency is the fitted concentration of half-maximal effect; % is set by controls: 0 for no effect and ±100 for the full control effect
#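 Erythrocytes infected with P. falciparum carrying an integrated firefly luciferase reporter (2% hematocrit, 0.1% parasitemia final) were exposed to compounds in RPMI 1640 with 0.5% Albumax at 37 C, 5% CO2. Growth inhibition was scored as reduced luminescence.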
# Shiga toxin inh = A qHTS for Small Molecule Inhibitors of Shiga Toxin; Vero cells, Shiga toxin protein synthesis inhibition reporter; inhibition, % at 38.7 µM; actives 9.2% (n = 290,000); AID 2315, 2010; in the data active = inhibition mostly above about 28%, no sharp cut-off; inactive = mostly below about 43%; note: 0% is about no effect
# HCV inh = qHTS Assay for Inhibitors of Hepatitis C Virus (HCV) | actives 3.4% (n = 340,000) | Potency, µM (series often up to 41.8 µM), for inactives: at the highest dose activity change, negative = inhibition, usual class: inhibitors | Huh7.5.1 HCVcc-Cre infection, luciferase reporter, 44 h; note: potency is the fitted concentration of half-maximal effect; % is set by controls: 0 for no effect and ±100 for the full control effect
#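 Luciferase read-out (15 sec integration) after a 15 min room-temperature substrate step quantifies HCVcc-Cre infection. Cells, 1,000 per well, had compound added 4 h post-plating, then virus at ~0.5 moi, and were cultured 44 h.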
# * = called active by the depositor; i = inactive; ? = inconclusive; . = not tested or not shown; + = active, no number; ! = not active in a repeat; [ ] = remark or other dose. Unless noted, calls come from the whole dose curve; as a rule, active = well fitted curve in the direction sought with a large enough effect; inconclusive = small, poorly fitted or top-dose-only effect, or another doubt; inactive = no such curve, though single readings can be large; an effect the other way counts as inactive or inconclusive.
SMILES,Cycloheximide cs,Pf growth 96h,AMA1 RON2 block,Pf growth 48h,Shiga toxin inh,HCV inh
O=C1N(c2cccc(Cl)c2)C(c2cccnc2)N2CCCN12 (configuration not stated),11,13µM*,7%,5%,-4,5%
CCCCCCSc1ccc([C@@H]2[C@H]3C(=O)N(CC)C(=O)[C@H]3[C@]3(C(=O)OC)CCCCN23)cc1OC,.,.,-9%,.,.,-7%
Cc1nc(SCc2ccccc2C)n[nH]1,19*,-15%,2%,15%,+,-13%
CC[N+](C)(CC)CCOC(=O)C(O)(c1ccccc1)C1CCCCC1 (configuration not stated),-2,13µM*!,-7%,12µM*!,-10,4%[8.37 µM]
c1cncc(-c2nc(-c3ccc4c(c3)OCO4)cs2)c1,28*,.,-2%,-30%,85*,?
FC(F)(F)Oc1ccccc1C(c1nnnn1Cc1ccccc1)N1CCN(C/C=C/c2ccccc2)CC1 (configuration not stated),.,.,-21%,.,.,.
CC(CNC1CCCCC1)OC(=O)c1ccccc1 (configuration not stated),.,-3%,0%,1%,.,0%
O=C(NCCC1=CCCCC1)c1ccc(Cl)cc1,33*,87%,.,101%,46,.
O=C(O)c1ccc(NC(=O)c2ccco2)c(NC(=O)c2ccco2)c1,1,7%,-7%,30%,10,-26%
COc1ccc(NCc2nnc(SCc3ccc(Cl)cc3)n2-c2ccccc2)cc1,3,55%,20µM*,2%,-10,8.9µM*
CCCc1nc2ccc(C)cn2c1Cc1ccc(C)cc1,.,.,-1%,.,.,.
Cc1cc(NC(=O)CCCC(=O)N(CC(=O)NC2CCCCC2)c2ccccc2)no1,-2,1%,-7%,-22%,21,3%
O=C(C1CC(c2ccc(F)cc2)=NO1)N1CCCCC1 (configuration not stated),26*,?,10%,135%,61*,-2%
Cc1ccc(NC(=O)CCn2c(=S)oc3ccccc32)cc1F,-1,19%,10%,16%,-9,-18%
Cc1cc(C(=O)CN2C(=O)c3ccccc3C2=O)c(C)n1C1CC1,23*,0%,2%,14%,15,-12%
COC(=O)C1=C(c2cccc(C#N)c2)C[C@@H]2CC[C@H]1N2C(=O)NCCOc1ccccc1Cl,.,?,-3%,13µM*,.,4%
Cc1nc(NC(=O)CCc2ccccc2)sc1C,40*,?,-2%,55%,68*,-29%
O=C(N/N=C/C(Cl)=C/c1ccccc1)c1ccco1,51*,?,8%,5.2µM*,71*,-15%
COc1ccc(C(=O)Nc2ccccc2C(=O)Nc2ccccn2)cc1,26*,-6%,-7%,28%,.,-12%
O=C(CCNS(=O)(=O)c1ccccc1F)N1CCN(C/C=C/c2ccccc2)CC1,.,?,7%,-6%,.,?
O=C(O)CCn1c(=O)sc2ccccc21,7,9%,29%,?,-9,16%
CC(/C=N/NC(=O)CSc1nc(C)cc(C)n1)=C\c1ccccc1,-5,?,7%,7%,-11,-16%
CN(C)CCCOC1C(C(O)CO)OC2OC(C)(C)O[C@@H]21 (some centres not stated),.,-23%,.,-11%,.,.
COc1cccc(NC(=O)CNC(=O)c2cccs2)c1,26*,.,-11%,58%,61*,3%
Cc1c(NC(=O)C(C)OC(=O)/C=C/c2ccccc2)c(=O)n(-c2ccccc2)n1C (configuration not stated),-6,20%,8%,-20%,-31,3%
SMILES,Cycloheximide cs,Pf growth 96h,AMA1 RON2 block,Pf growth 48h,Shiga toxin inh,HCV inh
COc1cc2c(cc1NC(=O)c1cccc(Br)c1)CCCC2,16,?,22%,6%,18,7.1µM*
COc1cccc(CNc2ccccc2O)c1OCc1ccccc1F,-3,7%,?,-29%,27,-6%
COc1ccc(OC)c(C(=O)NC(CC(N)=O)c2ccc(N3CCC(Cc4ccccc4)CC3)c([N+](=O)[O-])c2)c1 (configuration not stated),-2,13%,-25%,3%,-7,-7%
O=C(O)CSCC(=O)Nc1ccc(-c2nc3ccccc3s2)cc1,35*,88%,-4%,260%,54*,23%
c1ccc(-c2csc(NC3=NCCCCC3)n2)cc1,43*,91%,9%,89%,35,1%
O=S(=O)(N/N=C/c1ccccc1F)c1ccccc1,9,0%,1%,-2%,-6,10%
CSc1nnc(NC(=O)CCc2ccccc2)s1,17,-8%,0%,9%,27,-4%
Cn1c(SCc2nc3ccccc3s2)nnc1-c1cccs1,60*,.,-8%,-25%,66*,7%
Cc1noc(C)c1COc1ccccc1C(=O)Nc1ccc(C(N)=O)cc1,.,?,0%,-16%,.,-5%
Cc1ccc(O)c(NC(=O)c2cccc(NC(=O)c3ccco3)c2)c1,30*,15%,9%,28%,58*,-4%
O=[N+]([O-])c1ccc(C(O)CSC(=S)N2CCCCC2)cc1 (configuration not stated),46*,172%,-6%,135%,83*,-22%
Cc1cc(NC(=O)CCC(=O)N(Cc2ccco2)C2(C(=O)NC3CCCC3)CCC(C)CC2)no1 (configuration not stated),-1,?,-5%,15µM*,-9,14µM*
NC(=O)c1ccc(C[C@H](C(=O)O)N2C(=O)c3ccc(C(=O)O)cc3C2=O)cc1,-5,1%,.,-7%,13,.
Clc1cccc(CSc2ccc(-c3ccco3)nn2)c1,31*,11%,?,38%,61*,6%
COC(=O)CN(C)C(=O)c1ccc2nc(Cc3cccc(Cl)c3)oc2c1,51*,?,-3%,0%,.,2%
COc1ccc(OC)c(S(=O)(=O)N2CCc3ccccc32)c1,-2,-6%,2%,?,16,2%
Cc1cccc(OCC(=O)N(Cc2ccco2)C2CCS(=O)(=O)C2)c1C (configuration not stated),-2,-4%,0%,15%,-8,1%
CCSc1nnc(NC(=O)CC(C)C)s1,18*,37%,-3%,67%,28,0%

# Source: PubChem (National Center for Advancing Translational Sciences (NCATS))
